Here are results for 48 compounds from PubChem BioAssay AID624418 (National Center for Advancing Translational Sciences (NCATS), 2012).

Out of some 410,000 compounds screened, about 530 (0.13%) were called active. About 5% were inconclusive and are not listed. This is one part of a sample in which actives are shown more often than they occur. A number with no mark means an inactive call. Calls follow the shape of the dose curve; as a rule, active = well fitted inhibition curve with a large enough effect; inconclusive = small, poorly fitted or top-dose-only effect, or another doubt; inactive = no such curve, though single readings can be large or run the other way.
% is scaled to controls: 0 for no effect and ±100 for the full control effect; potency is read from the fitted curve at half-maximal effect.

A short description of this test: qHTS of GLP-1 Receptor Inverse Agonists: Cytotox Screen.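 Also: loss of luciferase light is scored as toxicity.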 Conditions: HEK293 cAMP-luciferase reporter cells, luminescence, 24 h; series mostly up to 38.3 µM; activity change, negative = inhibition: at the top concentration. The text has this:
The overall goal of this project was to develop a novel assay for discovering small molecule ligands for class B1 G protein-coupled receptors (GPCRs). Very few agonists (or inverse agonists) with generally weak activity for this entire group of physiologically important receptors are known to date. To establish proof-of-principle that this critical bottleneck can be overcome with a suitable screening approach, our studies focused on the class B1 receptor for glucagon-like peptide-1 (GLP-1R), a potential therapeutic target for diabetes and neurodegenerative disease.
The assay was developed using a cell-based functional readout. Toward this goal, stably transfected HEK293 cell clones were established that co-express (i) a cAMP-responsive luciferase reporter gene, and (ii) constitutively active GLP-1R that upon ligand interaction inhibit (inverse agonists) the luciferase activity. In addition, two control cell lines were developed: (i) one that express only the cAMP-responsive reporter gene to enable initial exclusion of GLP-1R independent effects of candidate probes; and (ii) one with the reported gene cloned with another constitutively active orphan receptor GPR119 to enable exclusion of GLP-1R independent inhibitor effects of candidate inverse agonists.
To that end, this assay was optimized for 1536-well format and screened against the MLSMR. Then the same collection was run in this cytotoxicity assay where inhibition was the undesired outcome.
NIH Molecular Libraries Probe Production Network [MLPCN]
NIH Chemical Genomics Center [NCGC]
PI Name: Martin Beinborn, Tufts Medical Center
Six ul of cell suspension (200 cells/uL in DMEM + 10% Nu serum + 1% pen-strep) is dispensed in a white solid 1536-well plate. The plates are incubated for 12 hours at 37 deg C at 5% CO2 followed by addition of 23 nL compounds. After 24 hr incubation at 37 deg C and 5% CO2, 3 uL of luciferase assay detection reagent is added. A luminescence read is obtained on the PerkinElmer Viewlux after 12 min incubation at room temperature.
On the technique in general: In qHTS, concentration-response curves come from the screen itself.
In the case of `CCc1ccc(NC(=O)c2cc(S(=O)(=O)NC3CCCCCC3)ccc2F)cc1`, the “activity change, negative = inhibition” value is -6.43%.

As for `CCc1nc2nc(C)cc(Nc3ccc(F)c(Cl)c3)n2n1`, the “activity change, negative = inhibition” value is 17.1%.

Consider `CC(C)CN1CCC1(C)C(=O)Nc1ccc(OC(F)F)cc1` (stereo not drawn), for which the “activity change, negative = inhibition” value is -4.92%.

As to `O=C(Nc1ccc(Oc2ccccc2)cc1)C1CCN(S(=O)(=O)c2ccc(Cl)cc2)CC1`, the “activity change, negative = inhibition” value is -15.9%.

As for `Cc1c(C(=O)NCCN2CCOCC2)sc2nc(-c3ccc(F)cc3)cn12`, the “activity change, negative = inhibition” value is 7.28%.

Consider `CCOc1ccc(S(=O)(=O)c2cn(Cc3ccc(OC)cc3)c3ccc(F)cc3c2=O)cc1`, for which the “activity change, negative = inhibition” value is 6.07%.

In the case of `CC(=O)Nc1ccc(NC(=O)CSc2nnc3c4cc(Br)ccc4n(C)c3n2)cc1`, the “activity change, negative = inhibition” value is 6.5%.

On to `Cc1cccc(C(=O)Nc2ccc(S(=O)(=O)N3CCCCC3c3cccnc3)cc2)c1` (stereo not drawn), for which the “activity change, negative = inhibition” value was -3.52%.

Turning to `COc1ccc(OC)c(NC(=O)C2CCCN(S(=O)(=O)c3ccc4c(c3)CCCC(=O)N4)C2)c1` (stereo not drawn), the “activity change, negative = inhibition” value was -1.5%.

As for `CSc1ccccc1-c1nnc(NC(=O)c2ccc3c(c2)OCCO3)o1`, the “activity change, negative = inhibition” value is 2.88%.

Regarding `CC(C)Oc1ccc(NC(=O)c2cc3ccccc3o2)cc1`, the “activity change, negative = inhibition” value is -8.43%.

In the case of `Cc1cccc(NC(=O)C2CCN(S(=O)(=O)c3c(C)noc3/C=C/c3ccco3)CC2)c1`, the “activity change, negative = inhibition” value was 14%.

Consider `COc1ccc(-n2c(SC)nc3sc4c(c3c2=O)CCN(C(C)=O)C4)cc1`, for which the “activity change, negative = inhibition” value is 1.79%.

On to `COc1ccccc1NC(=O)CN1C(=O)c2ccccc2Sc2ccc(C(=O)N3CCCC3)cc21`, for which the “activity change, negative = inhibition” value is 2.54%.

As to `CCc1ccccc1NC(=O)CSc1nnc(-c2ccccc2)c(-c2ccccc2)n1`, the “activity change, negative = inhibition” value is 2.66%.

Turning to `CCC1CCCCN1Cc1c(O)ccc2c(=O)c(Oc3ccccc3Cl)c(C(F)(F)F)oc12` (stereo not drawn), the “activity change, negative = inhibition” value was -12.2%.

As for `Cc1nc(SCCOc2ccc(Cl)cc2)[nH]c(=O)c1Cc1ccccc1`, the “activity change, negative = inhibition” value was -0.041%.

Turning to `COc1ccc(NC(=O)c2ccc3oc(=O)c(S(=O)(=O)c4ccc(F)cc4)cc3c2)c(OC)c1`, the “activity change, negative = inhibition” value was 1.46%.

Regarding `O=C(c1ccc(Cl)cc1)n1nc(-c2cccnc2)nc1NCc1ccc(F)cc1`, the “activity change, negative = inhibition” value was 0.033%.

Regarding `O=C(Cn1cnc2c(oc3ccccc32)c1=O)Nc1ccc(OC(F)(F)F)cc1`, the “activity change, negative = inhibition” value was 7.7%.

`CC/C(=N\NC(=S)NC(C)C)c1ccc(OC(F)F)cc1`: the Potency was 4.47 µM (active).

With `CCOC(=O)c1ccc(CN(Cc2ccccc2)S(=O)(=O)c2ccc(Cl)cc2)cc1`, the “activity change, negative = inhibition” value is -0.273%.

Take `COc1ccc(CCNC(=O)CCCCn2c(=O)c3ccccc3n(Cc3ccccc3)c2=O)cc1OC`: the “activity change, negative = inhibition” value is 5.81%.

Turning to `O=S(=O)(c1ccc2nc(N3CCN(c4cccc(Cl)c4)CC3)ccc2c1)N1CCCCC1`, the “activity change, negative = inhibition” value was -3.17%.

For the compound `Cc1cc(NC(=O)CC(C)C)cc(-c2nc3ncccc3o2)c1O`, the “activity change, negative = inhibition” value was -2.54%.

`CCCCCn1c(=O)[nH]c2cc(C(=O)Nc3cc(C)cc(C)c3)ccc2c1=O`: the “activity change, negative = inhibition” value was -1.84%.

For `Cc1ccccc1CN1CCC(CNC(=O)c2cc3ccc4cccnc4c3[nH]2)CC1`, the “activity change, negative = inhibition” value is -26.7%.

Turning to `CN(Cc1ccccc1)C(=O)c1cn(C)c2ccc(S(=O)(=O)N3CCCCC3)cc2c1=O`, the “activity change, negative = inhibition” value was 0%.

Turning to `O=C(Cn1ncc2c3ccccc3n(Cc3ccccc3)c2c1=O)NC1CCCCCC1`, the “activity change, negative = inhibition” value was 1.54%.

As for `Oc1ccc(N=Nc2nccs2)c(O)c1`, the Potency is 8.91 µM (active).

For `CCOC(=O)c1c(NC(=O)/C=C/c2ccc(OC)cc2)sc2c1CCC(C)C2` (stereo not drawn), the “activity change, negative = inhibition” value was 1.21%.

As to `O=C(NCC12CC3CC(CC(C3)C1)C2)c1cc2nc(-c3ccccc3)cc(C(F)(F)F)n2n1`, the “activity change, negative = inhibition” value was -16.7%.

As for `COc1ccc(C(=O)COC(=O)CCCC(=O)Nc2cc(C(F)(F)F)ccc2Cl)cc1`, the “activity change, negative = inhibition” value was 4.62%.

As to `CN(C)C(=S)N=c1ssc(=S)n1Cc1ccco1`, the Potency is 0.316 µM (active).

As for `Cc1cccc(NC(=O)c2ccc(F)c(S(=O)(=O)N(C)C3CCCCC3)c2)c1`, the “activity change, negative = inhibition” value is -8.84%.

For `O=C1/C(=C\c2ccc([N+](=O)[O-])cc2)CS(=O)(=O)C/C1=C/c1ccc([N+](=O)[O-])cc1`, the Potency is 3.16 µM (active).

For the compound `CCN1CCN(c2ncnc3c2cnn3-c2ccc(C)c(C)c2)CC1`, the “activity change, negative = inhibition” value was 2.92%.

Turning to `COc1ccc(-c2noc(CSc3nc(C)cc(=O)[nH]3)n2)cc1OC`, the “activity change, negative = inhibition” value is 4.68%.

On to `CCCCN(CC)C(=O)c1c[nH]c2ccc(S(=O)(=O)Nc3cccc(OC)c3)cc2c1=O`, for which the “activity change, negative = inhibition” value was 6.62%.

Regarding `Cc1ccc(-n2c(SCC(=O)Nc3cccc(F)c3)nc3c(oc4ccccc43)c2=O)cc1C`, the “activity change, negative = inhibition” value is -5.23%.

Consider `CCOCCCNC(=O)c1c(NC(=O)Cc2coc3c(C)c(C)ccc23)sc2c1CCC2`, for which the “activity change, negative = inhibition” value is 23.9%.

As to `Cc1ccc2nc(CNC(=O)c3ccccc3)[nH]c2c1`, the “activity change, negative = inhibition” value was 0.115%.

For the compound `CCOc1ccccc1NC(=O)C1CCCN(S(=O)(=O)c2cn(C)cn2)C1` (stereo not drawn), the “activity change, negative = inhibition” value is -5.32%.

In the case of `O=C(Nc1cc(C(F)(F)F)ccc1Cl)c1nc2ccccc2nc1N1CCCCC1`, the “activity change, negative = inhibition” value is -4.7%.

Regarding `CC(C)C12CN3CC(C(C)C)(CN(C1)C3c1ccc(OCc3ccccc3)cc1)C2=O` (stereo not drawn), the “activity change, negative = inhibition” value is -5.12%.

For `CCOc1ccc(N(Cc2ccccc2)C(=O)c2nc(SCC)ncc2Cl)cc1`, the “activity change, negative = inhibition” value was 1.37%.

Consider `Cc1ccc2c(c1)-c1c(cnn1CC(=O)Nc1ccccc1C#N)CO2`, for which the “activity change, negative = inhibition” value was -10.5%.

With `Cn1c(C(=O)Nc2cccc(C(F)(F)F)c2)cc2c(=O)n3ccccc3nc21`, the “activity change, negative = inhibition” value was 86.5%.
